Hits are enriched below; roughly 19% of the tested compounds scored in any of these assays.
IL1B secr inh: qHTS for Inhibitors of Inflammasome Signaling: IL-1-beta AlphaLISA Primary Screen; AID 743279, 2014; THP-1 LPS/ATP IL-1B secretion, AlphaLISA, 16 h; active compounds read low; actives 4.7% (n = 360,000); activity change, % at 57.5 µM; in the data active means activity change below about -50%; inconclusive means mostly about -30% to -49%
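Secreted IL-1B measured by AlphaLISA bead assay after 16 h compound exposure of THP-1 cells; compounds (final up to 57.5 uM) added 1 h before LPS (250 ng/mL) and ATP (1.25 mM) stimulation; lower signal means less secretion.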
ELG1 repair inh: qHTS screen for small molecules that inhibit ELG1-dependent DNA repair in human embryonic kidney (HEK293T) cells expressing luciferase-tagged ELG1 | HEK293T ELG1-luciferase reporter, luminescence, 16 h; DNA damage induced by 5-fluorouridine | Potency, µM (titrated, usually from 46.1 µM), for the others: at the top dose activity change, negative = inhibition, usual class: inhibitors | actives 2.3% (n = 330,000) | AID 504467, 2011; further: potency means the concentration at half of the fitted maximal effect; nearly all actives have a fitted effect of over 55% in size
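Luminescence from the luciferase reporter, measured 30 min after ONE-Glo reagent at room temperature, was the read-out. Beforehand, 2,000 cells per well were exposed for 16 hr at 37 °C to 5-fluorouridine together with compound or vehicle.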
DT40 TDP1 no CPT: qHTS for Inhibitors of human tyrosyl-DNA phosphodiesterase 1 (TDP1): qHTS in cells in absence of CPT; DT40 Tdp1-/- hTDP1 cells, no CPT, ATP luminescence, 48 h; actives 15% (n = 420,000); Potency, µM (top dose mostly 46.2 µM), for the others: at the highest dose activity change, negative = growth inhibition, hits mostly inhibitors; further: potency means the concentration at half of the fitted maximal effect; nearly all actives have a fitted effect of over 55% in size
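Growth kinetics read by CellTiter-Glo luminescence after ≥48 hr at 37 °C. Cells: DT40 Tdp1-/- stably carrying human TDP1, 400 per well, compound exposure in the absence of CPT (DMSO vehicle).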
Giardia kill: Small Molecules that selectively kill Giardia lamblia: qHTS | actives 0.15% (n = 340,000) | Giardia lamblia trophozoite viability | activity change, % at 7.66 µM, hits read low | AID 540267, 2011; in the data active means activity change below about -80%; inconclusive means between about -30% and that limit;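 further: parasites exposed to compound for two days anaerobically before the ATP read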
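Luminescence from cellular ATP indicates surviving trophozoites (100 cells/well) following 48 hrs anaerobic compound treatment at 37 deg C; signal develops 15-30 min at room temperature.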
TDP1 inh: qHTS Assay for Inhibitors of Tyrosyl-DNA Phosphodiesterase (TDP1) | Tyrosyl-DNA phosphodiesterase 1 (Homo sapiens), Q9NUW8 | recombinant TDP1, AlphaScreen DNA substrate cleavage | Potency, µM (doses to about 130 µM), without a hit: top-dose activity change, negative = inhibition, usual class: inhibitors | actives 0.28% (n = 350,000); further: potency means the concentration at half of the fitted maximal effect; nearly all actives have a fitted effect of over 40% in size
Target sequence (Q9NUW8 whole entry, looked up): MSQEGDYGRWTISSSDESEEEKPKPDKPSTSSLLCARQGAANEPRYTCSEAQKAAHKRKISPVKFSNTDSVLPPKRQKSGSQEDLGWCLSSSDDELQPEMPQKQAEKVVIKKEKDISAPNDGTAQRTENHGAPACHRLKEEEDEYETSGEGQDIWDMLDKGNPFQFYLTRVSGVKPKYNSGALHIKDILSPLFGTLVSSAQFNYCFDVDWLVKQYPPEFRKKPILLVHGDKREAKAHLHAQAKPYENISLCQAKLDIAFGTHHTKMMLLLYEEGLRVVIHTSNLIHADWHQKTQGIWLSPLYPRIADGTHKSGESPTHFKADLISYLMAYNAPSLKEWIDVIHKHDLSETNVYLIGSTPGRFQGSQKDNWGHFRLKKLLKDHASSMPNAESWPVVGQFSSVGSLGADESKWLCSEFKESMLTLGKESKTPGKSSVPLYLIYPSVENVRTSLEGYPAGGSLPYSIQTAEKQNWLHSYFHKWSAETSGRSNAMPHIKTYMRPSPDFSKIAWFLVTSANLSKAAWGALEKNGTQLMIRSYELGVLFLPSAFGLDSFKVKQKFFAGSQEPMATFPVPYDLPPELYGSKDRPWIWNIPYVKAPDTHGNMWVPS
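Recombinant human Tdp1 (E. coli-expressed, 1 nM final) preincubated with compounds 15 min at room temperature, then 5'-biotin/3'-phosphotyrosine-FITC DNA substrate (15 nM final) added for 5 min. AlphaScreen beads (10 ug/ml final) added 10 min; cleavage lowers signal.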
TDP1 cell CPT: qHTS for Inhibitors of human tyrosyl-DNA phosphodiesterase 1 (TDP1): qHTS in cells in presence of CPT; AID 686979, 2013; actives 12% (n = 420,000); Potency, µM (highest dose often 46.2 µM), for inactives: top-dose activity change, negative = growth inhibition, actives largely listed as inhibitors; chicken DT40 Tdp1-/-;hTDP1 cells + 20 nM CPT, ATP luminescence, 48 h; further: potency means the concentration at half of the fitted maximal effect; nearly all actives have a fitted effect of over 55% in size
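Cell growth measured by CellTiter-Glo luminescence after a minimum 48 h, 37 C compound exposure with 20 nM CPT in Tdp1-knockout DT40 cells stably expressing hTDP1, seeded 400/well; qHTS titration format.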
Active calls of the source: *; [ ] = another dose, or the depositor's remark. Unless noted, the call rests on the fitted dose curve; in most records, active means well fitted curve in the direction sought with a large enough effect; inconclusive means small, poorly fitted or top-dose-only effect, or another doubt; inactive means no such curve, though single readings can be large; an effect the other way counts as inactive or inconclusive. On the % scale 0 is the no-effect control and ±100 the full control effect.

For Oc1ccccc1C1C=C(c2ccc3c(c2)OCO3)NC(c2cccc(Cl)c2)N1 (stereo not given) the results were DT40 TDP1 no CPT 12.6µM*, Giardia kill -3.7, TDP1 inh 2.1% and TDP1 cell CPT inconclusive.
For CCCc1cc(=O)[nH]c(SCC(=O)N(CCOC)c2c(N)n(Cc3ccccc3)c(=O)[nH]c2=O)n1 the results were IL1B secr inh 12.6, ELG1 repair inh 26.9%, DT40 TDP1 no CPT 19.8%, Giardia kill -2.4, TDP1 inh 0.3%[0.505 µM] and TDP1 cell CPT -14.1%.
Cc1c(C(=O)c2no[n+]([O-])c2C(=O)c2cnn(C)c2C)cnn1C was read as IL1B secr inh 11.7, ELG1 repair inh -21.7%, DT40 TDP1 no CPT 3.66µM*, Giardia kill 19.9, TDP1 inh 8.3% and TDP1 cell CPT 2.59µM*.
`CCN(CC)C(=O)C1=C(C)N(Cc2ccccc2)C(=O)C(CC(=O)NCCCCc2ccccc2)C1` (stereo not given) gave IL1B secr inh -8.8, DT40 TDP1 no CPT 25.9µM* and TDP1 cell CPT 23.1µM*.
For COc1ccc(CN2CCC(n3cc(C(=O)N4CCCC4)nn3)CC2)c(OC)c1C the results were DT40 TDP1 no CPT -18.7% and TDP1 cell CPT 0.4%.
O=C(COc1ccccc1F)NC1CC(=O)N(c2ccc3c(c2)OCCO3)C1 (stereo not given) was read as DT40 TDP1 no CPT -5.6%, TDP1 inh -2.6% and TDP1 cell CPT -20.3%.
`N#Cc1ccc(CSc2nnc(-c3ccc(Br)cc3)o2)cc1` gave TDP1 inh -0.6%.
O=C(NCCc1ccc(Cl)cc1)C12CC3CC(CC(O)(C3)C1)C2 was read as IL1B secr inh 6.3, ELG1 repair inh 5.6%, DT40 TDP1 no CPT 10.9%, Giardia kill 24.3, TDP1 inh 3.1% and TDP1 cell CPT 12.7%.
For CCc1ccc2nc(N3CCC(C(=O)O)CC3)sc2c1 the results were DT40 TDP1 no CPT -19.3%, TDP1 inh 3.9% and TDP1 cell CPT 4.8%.
Screening O=C(c1cccc(C(F)(F)F)c1)N1CCc2c([nH]c3ccccc23)C1C(F)(F)F (stereo not given) returned IL1B secr inh -83.1*, ELG1 repair inh 0.0%, DT40 TDP1 no CPT inconclusive, Giardia kill -1.7, TDP1 inh 1.3% and TDP1 cell CPT inconclusive.
`Cc1ccc(S(=O)(=O)N2CCC(=O)N(C(COCc3ccc(Cl)cc3)Cc3ccccc3)CC2)cc1` (stereo not given) gave IL1B secr inh 5.9, ELG1 repair inh -14.1%, DT40 TDP1 no CPT 16.4µM*, Giardia kill 22.5, TDP1 inh 2.7% and TDP1 cell CPT inconclusive.
Screening CN(CCCC1CCCC1)C(=O)CC1C(=O)NCCN1Cc1ccc(F)cc1 (stereo not given) returned IL1B secr inh -23.9, ELG1 repair inh -0.3%, DT40 TDP1 no CPT inconclusive, Giardia kill -4.0, TDP1 inh 2.5% and TDP1 cell CPT -23.7%.
`CC(C)OC(=O)C(C(=O)C(F)(F)F)c1cc(NS(=O)(=O)c2ccc3ccccc3c2)c2ccccc2c1O` (stereo not given) gave IL1B secr inh -60.8*, ELG1 repair inh inconclusive, DT40 TDP1 no CPT 20.6µM*, Giardia kill -2.6, TDP1 inh 2.6% and TDP1 cell CPT 23.1µM*.
